Compounds with a hit are over-represented: about 10% of the library has one in this group of screens.
MCF10A rerep: DNA re-replication induction in MCF 10a cells; MCF 10A DNA re-replication, Hoechst nuclear intensity, 48 h; Potency, µM (titrated, usually from 46.1 µM), for inactives: top-dose activity, positive = re-replication, usual class: activators; hit rate 2.9% among 350,000; also: % of control where 0% means no effect; nearly all actives have a fitted effect of over 50% in size
SW480 rereplic: induces DNA re-replication in SW480 colon adenocarcinoma cells | SW480 DNA re-replication, Hoechst DNA content imaging, 48 h | Potency, µM (highest dose often 46.1 µM), without a hit: top-dose re-replication activation, usual class: activators | hit rate 1.8% among 340,000; also: % of control where 0% means no effect; nearly all actives have a fitted effect of over 55% in size
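Cells (250 per well) received 23 nL compound or DMSO by pin tool and were kept 48 hr at 37 C, 5% CO2. Nuclei were then stained with Hoechst for 40 min and scanned for DNA content.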
Gal4-VP16 FLuc: counter-screen for ROR gamma inhibitors: Gal4-VP16 reporter. hit rate 3.5% among 310,000. Drosophila S2 Gal4-VP16 UAS-luciferase, luminescence, 20 h. Potency, µM (titrated, usually from 53.6 µM), without a hit: at the highest dose activity, negative = inhibition, most hits filed as inhibitors;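 also: Gal4-VP16 expression switched on by copper sulfate through the metallothionein promoter; % is scaled to controls: 0 for no effect and ±100 for the full control effect; nearly all actives have a fitted effect of over 50% in size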
ELG1 repair inh: inhibitors of ELG1-dependent DNA repair in HEK293T cells; HEK293T ELG1-luciferase reporter, luminescence, 16 h; DNA damage induced by 5-fluorouridine; Potency, µM (top dose mostly 46.1 µM), without a hit: at the highest dose activity change, negative = inhibition, usual class: inhibitors; hit rate 2.3% among 330,000; also: % is scaled to controls: 0 for no effect and ±100 for the full control effect; nearly all actives have a fitted effect of over 55% in size
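Cells (2,000 per well) received 5-fluorouridine plus test compound or DMSO and were incubated 16 hr at 37 °C, 5% CO2. Luciferase activity was read by luminescence 30 min after ONE-Glo addition; signal suppression marked inhibition of damage-induced ELG1 function.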
RORgamma inh: blocks mouse ROR gamma transcriptional activity. Drosophila S2 Gal4-RORgamma UAS-luciferase reporter, 20 h. Potency, µM (titrated, usually from 53.6 µM), for the others: top-dose activity change, negative = inhibition, usual class: inhibitors. hit rate 5.4% among 310,000. P51450; also: % is scaled to controls: 0 for no effect and ±100 for the full control effect; nearly all actives have a fitted effect of over 60% in size
Target sequence (P51450 whole entry, looked up, the tested form may be a part): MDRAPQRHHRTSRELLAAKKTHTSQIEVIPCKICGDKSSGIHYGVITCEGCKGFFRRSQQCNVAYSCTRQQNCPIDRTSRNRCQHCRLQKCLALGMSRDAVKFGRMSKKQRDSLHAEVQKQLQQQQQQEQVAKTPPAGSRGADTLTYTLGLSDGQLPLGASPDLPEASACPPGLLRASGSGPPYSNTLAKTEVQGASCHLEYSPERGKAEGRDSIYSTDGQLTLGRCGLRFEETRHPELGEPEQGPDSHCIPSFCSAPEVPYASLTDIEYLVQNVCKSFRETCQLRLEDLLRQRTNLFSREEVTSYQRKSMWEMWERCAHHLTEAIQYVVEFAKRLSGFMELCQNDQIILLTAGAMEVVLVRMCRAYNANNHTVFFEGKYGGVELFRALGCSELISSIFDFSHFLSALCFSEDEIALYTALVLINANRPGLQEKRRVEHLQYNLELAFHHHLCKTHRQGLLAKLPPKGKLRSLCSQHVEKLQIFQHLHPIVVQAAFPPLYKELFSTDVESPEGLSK
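Stable Schneider cell line, Gal4 DNA-binding domain fused to ROR gamma, UAS-luciferase. Cmpd 1 hr RT → CuSO4 700 uM final → 20 hr RT → luciferase reagent 10 min → luminescence.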
* = called active by the depositor; ? = inconclusive; . = not tested or not shown; [ ] = dose if it differs, or a comment. Calls follow the shape of the dose curve; as a rule, active = well fitted curve in the direction sought with a large enough effect; inconclusive = small, poorly fitted or top-dose-only effect, or another doubt; inactive = no such curve, though single readings can be large; an effect the other way counts as inactive or inconclusive. Potency is read from the fitted curve at half-maximal effect.

SMILES | MCF10A rerep | SW480 rereplic | Gal4-VP16 FLuc | ELG1 repair inh | RORgamma inh
Cc1ccc(-c2nnc(Nc3ccccc3)o2)cc1 | -13% | 6% | 14µM* | ? | 5µM*
Cc1cccc(N2C(=O)CC(Sc3nc(C)cc(C)n3)C2=O)c1 (stereo unspecified) | 9% | -5% | 3% | -6% | -2%
COCCNC(=O)Cc1c(C)c2c(cc(C)c3c(C(C)(C)C)coc32)oc1=O | 5.8µM* | 16µM* | ? | 6% | 4%
COc1ccc(-c2cc3cccc(OC)c3oc2=O)cc1 | 1% | -1% | ? | ? | 10µM*
CN1CCc2c(sc(NC(=O)c3ccc([N+](=O)[O-])o3)c2C(N)=O)C1 | ? | 1.5µM* | ? | ? | -43%
N#Cc1ccc(Oc2nc(Nc3ccc(F)cc3)nc(N3CCCC3)n2)cc1 | -2% | 0% | -6% | 16µM* | 23%
COc1cccc(-n2nnnc2SCC(=O)Nc2nc3c(s2)CCCC3)c1 | ? | 1% | 8.9µM* | ? | 3.2µM*
O=C(NCCc1ccccc1)C(=O)NCC1OCCN1S(=O)(=O)c1ccc([N+](=O)[O-])cc1 (stereo unspecified) | ? | -20% | ? | ? | 14%
CCN(CC(=O)NCc1cccs1)C(=O)c1ccc(S(=O)(=O)Nc2ccccc2OC)cc1 | 0% | -2% | . | 3% | .
O=S(=O)(NNc1ncc(C(F)(F)F)cc1Cl)c1ccc(F)cc1F | 0% | -2% | . | -10% | .
Cc1ccc(CSCCNC(=O)c2ccc(Cl)c(S(=O)(=O)N3CCOCC3)c2)cc1 | 7% | 1% | -22% | 23µM* | 40%
CC1CC(C)CN(C(=O)CCCn2c(=O)c3cccn3c3cccnc32)C1 (stereo unspecified) | -10% | -5% | 7% | 8% | -4%
CN(CC(=O)NC(c1ccccc1)c1ccccc1)Cc1nc2ccccc2c(=O)[nH]1 | ? | -4%[9.22 µM] | 13µM* | 11% | ?
Cc1cc(F)c(F)c(C(=O)N2CCC(C)CC2)c1Cl | 3% | -8% | 6% | -1% | 21%
O=C(NNC(=O)c1ccc([N+](=O)[O-])cc1)NC1CCCCC1 | 1% | -5% | 6% | 9% | -10%
Cc1ccc(-c2nn(-c3ccccc3)cc2/C=N/NC(=O)c2ccncc2)o1 | ? | ? | 11µM* | ? | 2.8µM*
COc1ccc(C(C)=O)cc1CSc1nnc(Nc2ccc(C)cc2)s1 | 6% | 1% | ? | ? | 20%
COc1cccc(CN(C)C(=O)c2cccc(NC(=O)CC3SC(N4CCCCC4)=NC3=O)c2)c1OC (stereo unspecified) | -3% | -29% | . | ? | .
O=C(Nc1ccc(OC(F)(F)F)cc1)NC1CCC(Oc2ccc(C(=O)O)cc2)CC1 (stereo unspecified) | -2% | -4% | . | ? | .
C=CC[C@H](CC(=O)N(CCO)Cc1ccccc1)C(=O)N[C@H](COC(=O)[C@@H](CC=C)Cc1ccc(F)cc1)Cc1ccccc1 | 5% | 17% | . | 21µM* | .
Cc1nn(C)c(C)c1S(=O)(=O)N(CC(=O)NC1CCCCCC1)c1ccc(C(C)C)cc1 | 12µM* | -2% | 1% | 0% | -14%
CCOC(=O)Cc1cc(=O)n2[nH]c(-c3ccc(Cl)cc3)cc2n1 | 10% | 2% | -4% | 0% | -22%
Cc1oc(C(C)(C)C)cc1C(=O)NCc1ccc2c(c1)OCO2 | 0% | -3% | ? | 8% | ?
Brc1ccc(/C=N/Nc2ccccn2)cc1 | -5% | -10% | -23% | ? | ?
Clc1ccc(-c2csc3ncnc(Cl)c23)cc1 | 18µM* | 21µM* | -29% | 4% | 11µM*
SMILES | MCF10A rerep | SW480 rereplic | Gal4-VP16 FLuc | ELG1 repair inh | RORgamma inh
CCOc1ccc(/C=N/NC(=O)c2csc(C)c2C)c(OCC)c1 | -1% | ? | -9% | 2% | 13µM*
COC(=O)c1ccccc1S(=O)(=O)NNC(=O)Nc1ccccc1 | 8% | -5% | ? | ? | 11µM*
FC(F)(F)c1ccccc1/C=N/n1c(COc2ccccc2)n[nH]c1=S | 25% | -10% | 10µM* | -3% | 5.6µM*
COc1ccc(C(NC(C)=O)c2cc(Cl)c3cccnc3c2O)cc1OC (stereo unspecified) | ? | 1.6µM* | -25% | ? | 4µM*
O=C(c1ccc(Cn2cc([N+](=O)[O-])cn2)o1)N1CCCCCC1 | 13% | 1% | -15% | 1% | -1%
O=C(CCl)Nc1c(C(=O)Nc2ccc3c(c2)OCCO3)oc2ccccc12 | 7.3µM* | ? | ? | ? | 0%
Cn1ncc(Br)c1C(=O)NC(=S)N1CCN(c2ccccn2)CC1 | 16% | -2% | 11µM* | 4% | 6.3µM*
CCOC(=O)c1c(C)[nH]c(C(=O)CN(C)CC(=O)Nc2ccccc2Cl)c1C | ? | -3% | . | ? | .
CCc1ccc(NC(=O)CC2C(=O)N(c3cccc(C)c3)C(=O)N2C2CC2)cc1 (stereo unspecified) | 10% | -5% | 18% | -19% | 27%
N#Cc1nc(NCCO)nc(Nc2ccccc2)n1 | . | . | -10% | . | .
Cc1ccccc1CNC(=O)CCC(=O)N1CCOc2ccc(Cl)cc21 | 2% | 2% | 0% | 14% | 27%
CC(/C=N/N1C(=O)CSC1=S)=C\c1ccccc1 | 0% | -3% | 5% | 12% | 11µM*
C/C(=N\NC(=O)C1CC1)c1ccccc1Br | 2% | 3% | 10µM* | 7% | ?
O=S(=O)(c1ccc(N2CCN(c3ccc(F)cc3)CC2)cc1)N1CCCC1 | -14% | -4% | -6% | 0% | 8%
COc1cc(OC)c2c(-c3cccc(-c4ccc(C(C)=O)cc4)c3)cc(=O)oc2c1 | 0.65µM* | 4.1µM* | -26% | -2% | -11%
Cc1ccc(S(=O)(=O)N2CCN(CC(=O)Nc3ccc([N+](=O)[O-])cc3)CC2)cc1C | -13% | -81% | -5% | ? | ?
CCOC(=O)Cc1csc(NC(=S)NC(=O)c2ccccc2C)n1 | 15% | -4% | -28% | 17% | 11µM*
NCCNc1ccc([N+](=O)[O-])c(Sc2nc3ccccc3[nH]2)c1 | -35% | 12% | -13% | -3% | -6%
Cc1c(C(=O)Nc2ccccc2)cn2c(nc3ccccc32)c1C#N | ? | ? | ? | 4% | -41%
O=c1oc2cc(Br)ccc2n1Cc1ccccc1 | ? | ? | -3% | 8% | -17%
COc1cccc2oc(SC)cc(=O)c12 | . | . | ? | . | 32µM*
O=C(CCCc1nc2ccccc2s1)NCc1ccccc1F | 17% | 1% | -9% | 20% | ?
